Inconclusive results are not listed. Values without a mark were called inactive. Active and inactive are the calls of the source. Calls follow the shape of the dose curve; as a rule, active = well fitted inhibition curve with a large enough effect; inconclusive = small, poorly fitted or top-dose-only effect; inactive = flat fitted curve, though single readings scatter.
test: P-glycoprotein substrates identified in KB-8-5-11 adenocarcinoma cell line, qHTS therapeutic library screen (AID 1346987); settings: KB-8-5-11 (P-gp overexpressing) viability, CellTiter-Glo, 72 h; series mostly up to 44.5 µM; activity change, negative = cytotoxicity: at the top concentration; also: nearly all actives have a fitted effect of over 65% in size
Procedure, shortened: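 Steps: plate 500 KB-8-5-11 cells/well in DMEM + 10% FCS (colchicine removed); pin compounds in dose-response; incubate 72 h, 37 degree C, 5% CO2; add CellTiter-Glo, 5 min; read luminescence.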
% is scaled to controls: 0 for no effect and ±100 for the full control effect; potency is read from the fitted curve at half-maximal effect.

Row | Compound | activity change, negative = cytotoxicity | outcome | Potency
1 | COC(=O)C1(C)CCC(=O)C2(C)c3c(O)cc(C(C)C)cc3C(O)C(OC(C)=O)C12 (stereo not drawn) | 5.72% [at 17.3 µM] |  | 
2 | N#CN | 10.6% |  | 
3 | CC(=O)OC1CC(O)C2(C)C(CC(OC(C)=O)C3(C)C2CCC2(C)C(c4ccoc4)C(=O)C4OC423)C1(C)C (stereo not drawn) | -2.4% [at 17.3 µM] |  | 
4 | O=[N+]([O-])c1ccccc1 | 0.576% |  | 
5 | CC[C@H]1CN2CC[C@H]1C[C@@H]2[C@@H](O)c1ccnc2ccc(OC)cc12 | -6.53% |  | 
6 | O=Cc1ccco1 | 7.44% |  | 
7 | ClC1C(Cl)C(Cl)C(Cl)C(Cl)C1Cl (stereo not drawn) | 3.95% |  | 
8 | CCC1(c2ccccc2)C(=O)NC(=O)NC1=O | 5.03% |  | 
9 | COC1=CC(=O)O[C@@H](/C=C/c2ccccc2)C1 |  | inactive | 
10 | C[C@]12CCC(=O)C=C1C=C[C@@H]1[C@@H]2CC[C@@]2(C)[C@H]1CC[C@@]2(O)CCC(=O)O | -10.2% [at 17.3 µM] |  | 
11 | O=C(O)c1ccnc2cc(C(OCCN3CCCCC3)c3ccccc3Cl)[nH]c12 (stereo not drawn) |  | inactive | 
12 | COc1cc(C(=O)O[C@H]2[C@@H]3C=CO[C@@H](O[C@@H]4O[C@H](CO)[C@@H](O)[C@H](O)[C@H]4O)[C@@H]3[C@@]3(CO)O[C@@H]23)ccc1O |  | inactive [at 17.3 µM] | 
13 | COC([CH2][Hg])CNC(=O)c1ccccc1OCC(=O)O (stereo not drawn) | 11.7% |  | 
14 | COC(=O)[C@@H]1[C@H]2CC[C@@H](C[C@H]1OC(=O)c1ccccc1)N2C | 10.9% |  | 
15 | C/C=C(\C)C(=O)OC1CC2C(C)(C)OC(=O)CC(OC(C)=O)C2(C)C2CC(OC(=O)C(C)C)C3(C)C(c4ccoc4)CC4OC43C12C (stereo not drawn) | -2.47% [at 17.3 µM] |  | 
16 | O=C1OC2(c3cc(Br)c(O)cc3Oc3c2cc(Br)c(O)[c]3[Hg])c2ccccc21 (stereo not drawn) | 3.19% [at 17.3 µM] |  | 
17 | CC[C@H]1CN2CC[C@H]1C[C@H]2[C@H](O)c1ccnc2ccc(OC)cc12 | -7.42% |  | 
18 | CC12CCC3C(CCC4(O)CC(O)CCC34C=O)C1(O)CCC2C1=CC(=O)OC1 (stereo not drawn) |  |  | 651 nM (active)
19 | CC(C)CCC(=O)O[C@H]1CC[C@H]2[C@@H]3CCC4=CC(=O)CC[C@]4(C)[C@H]3CC[C@]12C |  |  | 7310 nM (active)

Row | Compound | activity change, negative = cytotoxicity | outcome | Potency
20 | C[C@H]1O[C@@H](O[C@H]2C[C@@H](O)[C@]3(CO)C4C(CC[C@]3(O)C2)[C@@]2(O)CC[C@H](C3=CC(=O)OC3)[C@@]2(C)C[C@H]4O)[C@@H](O)[C@@H](O)[C@H]1O (stereo partly drawn) |  |  | 432 nM (active)
21 | C[N+]1([O-])[C@@H]2CC(OC(=O)[C@H](CO)c3ccccc3)C[C@H]1[C@@H]1O[C@@H]12 (stereo partly drawn) |  |  | inactive
22 | COC(=O)C12C(=O)C(C)(O)C(=O)C1(C)C(C)=CC1C34CCC(OC3=O)C(C)(CO)C4CCC12C (stereo not drawn) |  | inactive [at 17.3 µM] | 
23 | COC1=CC(=O)O[C@@H](CCc2ccccc2)C1 | 2.66% |  | 
24 | ClC=C(Cl)Cl | -2.4% |  | 
25 | N#CC(C#N)=Cc1cc(O)c(O)c(O)c1 | -20.3% |  | 
26 | Cn1sc(Cl)cc1=O | -3.76% |  | 
27 | CCOP(=O)(OCC)O/C(=C/Cl)c1ccc(Cl)cc1Cl |  |  | 10300 nM (active)
28 | CCOc1ccc2c3c1O[C@H]1[C@@H](O)C=C[C@H]4[C@@H](C2)N(C)CC[C@@]341 | 5.25% |  | 
29 | CC(C)CCON=O | -8.86% |  | 
30 | CCCCCCn1c(=O)c(C(=O)Nc2ccc(C(=O)OCCC)cc2)c(O)c2ccccc21 |  | inactive [at 9.29 µM] | 
31 | CN1C(=O)N(c2ccc(C#N)c(C(F)(F)F)c2)C(=O)[C@]1(CO)c1ccccc1 | -16.4% |  | 
32 | COc1ccc2c3c1O[C@H]1[C@@H](O)C=C[C@H]4[C@@H](C2)NCC[C@@]341 |  |  | inactive
33 | COC1CC(OC2CCC3(C=O)C(CCC4C3CCC3(C)C(C5=CC(=O)OC5)CCC43O)C2)OC(C)C1OC1OC(CO)C(O)C(O)C1O (stereo not drawn) |  |  | 172 nM (active)
34 | CNc1ccc(C(=O)CC(O)CCC(C)C2OC(=O)CC(O)CC(=O)CC(O)CC(O)CC(O)CC(O)CC3(O)CC(O)C(C(=O)OC)C(CC(O[C@@H]4O[C@H](C)[C@@H](O)[C@H](N)[C@@H]4O)/C=C/C=C/C=C/C=C/C=C/C=C/C=C/C2C)O3)cc1 (stereo partly drawn) | 2.16% |  | 
35 | CNC(=O)OCC[N+](C)(C)C | -10.8% |  | 
36 | C=CCN=C=S | -3.73% |  | 
37 | CN1CCCC(=C(c2cccs2)c2cccs2)C1 | -5.86% |  | 
38 | OC[C@@H](O)[C@H]1O[C@@H]2O[C@H](C(Cl)(Cl)Cl)O[C@@H]2[C@H]1O | 10.5% |  | 
